# Most compounds without a hit are left out; they make up all but 1.6% or so of the library.
# ATG4B inh – ATG4B (human) cysteine protease inhibition; inhibition, % at 8.33 µM; ATG4B cleavage of LC3-PLA2, NBD-HPC fluorescence, 1 h; AID 504462; 340,000 compounds, 0.51% hits; in the data active means inhibition above about 40%
# Target sequence (Q9Y4P1 whole entry, looked up): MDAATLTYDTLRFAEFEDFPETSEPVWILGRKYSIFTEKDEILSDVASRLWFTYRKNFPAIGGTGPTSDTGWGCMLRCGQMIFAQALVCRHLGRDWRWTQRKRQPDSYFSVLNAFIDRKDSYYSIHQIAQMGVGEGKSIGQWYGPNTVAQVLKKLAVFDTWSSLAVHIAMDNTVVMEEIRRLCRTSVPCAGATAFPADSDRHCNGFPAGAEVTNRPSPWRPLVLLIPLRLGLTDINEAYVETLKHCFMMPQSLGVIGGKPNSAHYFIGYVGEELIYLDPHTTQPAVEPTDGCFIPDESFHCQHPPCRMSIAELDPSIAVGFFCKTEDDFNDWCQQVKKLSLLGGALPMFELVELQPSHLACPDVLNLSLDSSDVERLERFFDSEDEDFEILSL
# VLA-4 inh – inhibition in a human VLA-4 binding assay; P13612; VLA-4 expressing cells, ligand binding flow cytometry; inhibition, % (about 7 µM as worked out from the volumes in the protocol); 330,000 compounds, 0.2% hits
# NRP1-CendR mod – modulators of CendR peptide binding to human neuropilin-1 | FAM-RPARPAR peptide binding to NRP-1, fluorescence polarization | inhibition, % at 25 µM | 360,000 compounds, 0.85% hits | AID 602438;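 active means inhibition or corrected inhibition above about 18%, plus a signal ratio from 0.5 to 1.5, limit read from the data, passing the limit was not always enough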
# PKA-R1A act – activators of PKA-R1A complex | P00514+P68181 | PKA-R1A dissociation, Cy5-IP20 fluorescence polarization; scaled: DMSO 0%, 113 µM cGMP 100% | activation, % at 11.4 µM | 340,000 compounds, 0.083% hits;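 active means percent activation above the mean of all tested compounds plus 3 SD, cut at about 19% in these data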;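 further: higher means more PKAc released from R1A so a rise in polarization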
# PKA-R2B act – activators of human PKA-R2B complex | activation, % at 11.4 µM | PKA-R2B holoenzyme dissociation, Cy5-IP20 fluorescence polarization; R2B truncated from residue 108, S112A mutant; 0% DMSO only, 100% 113 µM cGMP | AID 504700 | 340,000 compounds, 0.079% hits | P22694+P31323;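 active means activation above a cutoff set at the mean over all compounds plus 3 SD, cut at about 18% in these data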;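 further: higher means more holoenzyme dissociation and a rise in polarization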
# ATG4B confirm – confirmation of human ATG4B inhibitors; ATG4B protease fluorescent substrate cleavage assay; AID 504757; 320 compounds, 92% hits; shares compounds with ATG4B inh; inhibition, % at 8.33 µM; in the data active means inhibition above about 39%
# PLA2 ctr – PLA2 (human) inhibition in ATG4B counter-screen; shares compounds with ATG4B inh; purified PLA2, NBD-C6-HPC fluorescence, 45 min; inhibition, % at 8.33 µM; 1,600 compounds, 66% hits; AID 588402
# Target sequence (P04054 whole entry, looked up): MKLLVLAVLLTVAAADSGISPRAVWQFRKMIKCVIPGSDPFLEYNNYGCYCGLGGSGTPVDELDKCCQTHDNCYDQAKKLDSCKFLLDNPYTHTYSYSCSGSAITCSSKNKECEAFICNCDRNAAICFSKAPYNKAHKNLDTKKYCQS
# * = called active by the depositor; nt = no result shown; ! = not active in a repeat. Unless noted, no stated cut-off is given here; in the data, active means inhibition above about 50%; inactive means the rest.
SMILES,ATG4B inh,VLA-4 inh,NRP1-CendR mod,PKA-R1A act,PKA-R2B act,PLA2 ctr,others
C=CCc1ccccc1OCC(=O)NNC(=S)NCc1ccccc1,68.7*,3.0,20.7,9.0,0.1,68.8*,
COc1ccc(N2CCN(C(=O)CCCn3c(=S)[nH]c4cc5c(cc4c3=O)OCO5)CC2)cc1,23.9,-8.6,-4.4,-1.4,-9.3,nt,
Cc1cccc(C)c1NC(=O)C(c1ccc(C#N)cc1)n1c(=O)c(-c2ccccc2)nc2ccccc21 (stereo not drawn),nt,nt,-24.7,nt,nt,nt,
CC(C)(C)c1ccc(OC(=O)c2ccccc2)cc1,67.5*,2.5,-2.4,-1.5,-9.4,64.3*,
Cc1ccc(N2CCN(C(C(=O)Nc3c(C)cccc3C)c3cc4ccccc4o3)CC2)cc1 (stereo not drawn),nt,nt,2.2,nt,nt,nt,
FC(F)(F)c1ccc(-c2cccc3c2C2CC3CCN2Cc2ccc3c(c2)OCO3)cc1 (stereo not drawn),nt,nt,6.0,nt,nt,nt,
CN(C)CCCO[C@@H]1[C@H]2OC(C)(C)O[C@H]2O[C@@H]1[C@H](O)CO,3.4,2.1,-6.2,14.0,2.6,nt,
S=C(NCC1CCCO1)Nc1ccc(Cl)cc1 (stereo not drawn),-8.8,15.5,3.6,-1.8,-3.0,nt,
COc1ccc(-c2nnc(CSc3nc4ccccc4c(=O)n3C)o2)cc1OC,-3.5,14.1,-1.5,-10.6,9.4,nt,
CCOc1ccc(/C=C/C(=O)N(C)CC(=O)Nc2cccc(F)c2)cc1OCC,-2.8,-11.3,14.3,-2.0,-14.4,nt,
COc1ccc(NS(=O)(=O)c2cccc(NC(=O)NC3CCCCC3)c2)cc1,54.4*,4.4,8.0,-2.5,-3.1,64.8*,
O=C(Nc1cccc(F)c1)c1ccccc1-c1ccccc1,6.0,11.1,-1.9,-5.0,-14.2,nt,
O=C(COC(=O)CN1C(=O)c2ccccc2C1=O)NC1CCCCC1,1.9,-8.0,4.9,-7.5,-17.0,nt,
Cc1ccc(S(=O)(=O)N2C[C@H]3C(=O)C[C@@H](c4ccc(Cl)cc4)N(S(=O)(=O)c4ccc(C)cc4)[C@H]3C[C@H]2c2ccccc2)cc1,nt,nt,-11.2,nt,nt,nt,
NC(=O)c1cccc(N=Cc2cc(Cl)cc(Cl)c2O)c1,20.0,nt,-35.8,0.9,-4.7,nt,
Cc1ccc(C)c(N2CCN(C(=O)CCn3c(=S)[nH]c4cc5c(cc4c3=O)OCO5)CC2)c1,51.5*,-10.3,-0.1,-11.0,5.6,50.4*,
O=C(c1ccco1)N1CCN(C(=O)N2CCOCC2)CC1,-7.2,-1.6,-3.6,-2.6,12.2,nt,
Cc1ccc(NC(=S)NCc2ccc(Cl)cc2)c(OC(F)F)c1,47.0*,-6.1,20.9,-8.4,-9.0,54.6*,
CCN(CC)C(=S)Nc1ccc([N+](=O)[O-])cc1,57.9*,19.2,-1.4,-4.9,-5.0,4.8,
Cc1ccc(O)c(-c2cc(C(=O)Nc3ccc(S(=O)(=O)N4CC(C)OC(C)C4)cc3)[nH]n2)c1 (stereo not drawn),-21.2,6.1,4.2,-4.1,0.9,nt,
O=S1(=O)CC(N2CCCCC2)CN1Cc1cn(Cc2ccc(F)cc2)nn1 (stereo not drawn),nt,nt,1.9,nt,nt,nt,
Fc1cccc(NC(=S)NCc2ccccc2Cl)c1,40.3*,-0.3,-1.8,-10.7,0.7,49.0,
COC(=O)C[C@@H]1CC[C@H](NS(=O)(=O)c2cccc(F)c2)[C@@H](CO)O1,nt,nt,10.2,nt,nt,nt,
Cc1ccccc1C(=O)NC(=S)Nc1ccc(S(=O)(=O)N(C)c2ccccc2)cc1,47.7*,8.3,-0.4,-5.2,4.6,57.0*,
Cc1cccc(N=Nc2c(C)nn(-c3ccccc3)c2N)c1C,81.8*,5.3,-2.2,-5.9,-6.5,89.7*,
SMILES,ATG4B inh,VLA-4 inh,NRP1-CendR mod,PKA-R1A act,PKA-R2B act,PLA2 ctr,others
COc1ccccc1Nc1cc2cc(Br)ccc2c(=O)[nH]1,65.9*,-17.7,-43.6,-6.0,-7.5,5.1,
Cc1ccc(NC(=S)NCc2ccccc2)cc1S(=O)(=O)N1CCCCC1,56.5*,8.3,9.7,-3.3,9.1,75.4*,
Cc1ccc(S(=O)(=O)N2CCN(C(=O)CCC(=O)NCc3cccc(C(F)(F)F)c3)CC2)cc1,70.8*,4.0,-2.8,9.0,-2.1,77.6*,
COCCNc1nc(SCc2ccccc2)nc2sc3c(c12)CCC3,46.4*,-11.6,3.4,0.5,-3.4,60.3*,
Cc1ccc(OCC(O)Cn2c3ccccc3c3ccccc32)cc1 (stereo not drawn),3.7,19.3,-1.5,-7.7,-9.0,nt,
O=C(O)c1cc(-c2ccco2)nc2ccc(Br)cc12,77.7*!,3.1,-140.6,0.4,-2.7,23.3,ATG4B confirm=65.1*
COc1ccc(N=Cc2c(O)[nH]c3ccccc23)cc1,-16.7,-5.2,-1.9,4.4,-0.7,nt,
CS(=O)(=O)N(CC(=O)NCc1ccco1)c1cccc([N+](=O)[O-])c1,-0.3,4.6,-5.4,-4.4,-10.3,nt,
COC(=O)[C@]12CCCCC=C1N(CCC1=CCCCC1)C(=O)[C@H](CC(=O)N1CCCC1)C2,nt,nt,22.7,nt,nt,nt,
O=C(COC(=O)c1ccccc1Nc1ccccc1)NCc1ccccc1Cl,48.7*,18.1,3.5,7.4,7.5,13.9,
Cc1nn(Cc2c(F)c(F)c(F)c(F)c2F)c(C)c1NC(=O)c1ccc(COc2cc(Cl)ccc2Cl)cc1,61.6*,11.5,-4.2,3.7,-7.3,19.6,ATG4B confirm=44.0*
O=C(/C=C1\NC2(CCCC2)Cc2ccccc21)C(=O)N/N=C/c1ccccc1O,44.4*,-8.9,-8.8,-5.2,-1.9,46.6,
O=C(O)/C=C\c1ccccc1Oc1cccc(Cl)c1,14.6,0.4,-9.1,6.7,-0.9,nt,
CCCCn1nnnc1C(c1cc2ccccc2o1)N(C)Cc1ccccc1 (stereo not drawn),nt,nt,-23.4,nt,nt,nt,
Cc1cccc(N2CCN(C(=S)NCc3ccco3)CC2)c1C,45.9*,17.8,-1.8,-1.1,-5.5,4.0,
CC(NC(=S)NCc1ccc(F)cc1)C12CC3CC(CC(C3)C1)C2 (stereo not drawn),26.6,12.2,12.7,2.5,-16.9,nt,
Cc1cccc(N=Cc2cc(Br)cc(Cl)c2O)c1,40.2*,4.7,-40.3,6.9,8.8,30.7,ATG4B confirm=63.0*
COC(=O)c1cccc(NC(=S)NCc2ccc(F)cc2)c1,41.8*,2.1,46.0*,-8.9,1.6,50.5*,
c1ccc(CSc2nnc3c(n2)OC(c2ccco2)Nc2ccccc2-3)cc1 (stereo not drawn),41.8*,6.6,-7.1,-4.7,-3.5,8.2,ATG4B confirm=95.6*
Cc1cccc(C)c1NC(=O)CN(Cc1ccccc1)Cc1ccccc1,nt,nt,8.6,nt,nt,nt,
Cc1oc(-c2ccccc2F)nc1CS(=O)(=O)CC(=O)NCc1ccccc1Cl,48.8*,-4.2,0.1,-7.1,4.6,67.1*,
O=C(NCc1ccccc1Cl)c1ccccc1Oc1ccccc1,52.7*,1.2,-0.5,1.8,-8.1,48.8,
COc1ccc(CCNC(=O)c2cc3cc(Cl)ccc3nc2N)cc1OC,nt,nt,-8.2,nt,nt,nt,
O=C1NC(=S)S/C1=C\c1ccc(SCc2ccccc2)o1,40.2*,25.9,-155.3,-12.0,-4.4,55.6*,
CCN(CC)CCOC(=O)C1(c2ccccc2)CCCC1,-10.4,-1.5,3.9,-4.8,-8.0,nt,

# High-throughput results from PubChem BioAssay.
